Bioassay records (PubChem)
Six1-Eya2 blk: qHTS Assay for Inhibitors of the Six1/Eya2 Interaction | Homeobox protein SIX1 (Homo sapiens) + Protein phosphatase EYA2 (Homo sapiens), … | AlphaScreen GST-Six1/His-Eya2 binding, biochemical; hits give low values | activity change, % (test concentration not listed) | actives 0.56% (n = 360,000) | AID 651725, 2012; in the data active = activity change below about -65%; inconclusive = mostly about -30% to -63%
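AlphaScreen with GST-Six1 and His-Eya2 (5X mix: 250 nM and 500 nM), glutathione donor and nickel acceptor beads; buffer 50 mM Tris pH 8.0, 300 mM NaCl, 1 mM TCEP; 1 h at 37 C in the dark.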
HP1b binding inh: HTS for Inhibitors of HP1-beta Chromodomain Interactions with Methylated Histone Tails; Potency, µM (doses to about 114 µM), actives largely listed as inhibitors; AID 540317, 2011; actives 0.56% (n = 390,000); AlphaScreen HP1-beta / biotin-H3K9me3 peptide binding; Chromobox protein homolog 1 (Homo sapiens), P83916; note: nearly all actives have a fitted effect of over 70% in size
Target sequence (P83916 whole entry, looked up): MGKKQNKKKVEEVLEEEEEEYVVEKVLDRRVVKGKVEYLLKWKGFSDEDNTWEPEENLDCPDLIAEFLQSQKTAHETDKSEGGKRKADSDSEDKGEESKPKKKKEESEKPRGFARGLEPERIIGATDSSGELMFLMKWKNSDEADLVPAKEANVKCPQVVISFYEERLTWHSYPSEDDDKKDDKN
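AlphaScreen: HP1-beta (50 nM) preformed 30 min with biotin-H3(1-18)K9me3 peptide (50 nM) in PBS pH 7.4, 0.01% Tween-20. Compound added for 30 min at RT, then streptavidin donor/nickel chelate acceptor beads (10 ug/mL) for 30 min.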
JMJD2A Tudor inh: qHTS Assay for Inhibitors of JMJD2A-Tudor Domain; AlphaScreen JMJD2A-Tudor / H3K4me3 peptide binding; Potency, µM (doses to about 114 µM), actives largely listed as inhibitors; actives 4.4% (n = 390,000); AID 504339, 2011; note: nearly all actives have a fitted effect of over 50% in size
CtBP-E1A blk: qHTS Assay for Inhibitors of the CtBP/E1A Interaction; AlphaScreen GST-E1A/His-CtBP binding, 1536-well; hits give low values; activity change, % (concentration not given with the values); CtBP / adenovirus E1A interaction (AlphaScreen); actives 0.49% (n = 340,000); in the data active = activity change below about -65%; inconclusive = mostly about -30% to -63%
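Protein mix (5X: 125 nM each GST-E1A, His-CtBP) was incubated with pinned compound 2 h at 37 deg C in dark, in 50 mM Tris pH 8.0 buffer with 300 mM NaCl. Glutathione donor and nickel acceptor beads followed; AlphaScreen signal read after 1 h.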
G9a block: qHTS Assay for Inhibitors of Histone Lysine Methyltransferase G9a. AID 504332, 2011. G9a H3K9 monomethylation, AlphaScreen, 2 h. Potency, µM (titrated, usually from 102 µM), most hits filed as inhibitors. Histone-lysine N-methyltransferase EHMT2 (Homo sapiens), Q96KQ7. actives 8.8% (n = 350,000); note: nearly all actives have a fitted effect of over 75% in size
Target sequence (Q96KQ7 913-1193 limits assumed): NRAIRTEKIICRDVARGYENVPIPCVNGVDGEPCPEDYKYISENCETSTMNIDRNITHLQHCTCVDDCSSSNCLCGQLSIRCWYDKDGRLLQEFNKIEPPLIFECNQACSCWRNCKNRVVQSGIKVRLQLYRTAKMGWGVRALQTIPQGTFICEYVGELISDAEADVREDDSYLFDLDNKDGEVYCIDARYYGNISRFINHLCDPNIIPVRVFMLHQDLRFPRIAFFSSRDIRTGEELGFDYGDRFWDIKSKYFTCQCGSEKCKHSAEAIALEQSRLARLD
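Enzyme 20 nM + cpd, 15 min RT; add b-H3K9 pep 500 nM / SAM 20 uM; 2 h RT; anti-H3K9me1 Ab 0.5 ug/mL + SA donor / anti-rabbit acceptor beads 20 ug/mL each, 10 min; AlphaScreen read.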
BAZ2B block: qHTS Assay for Inhibitors of BAZ2B; Bromodomain adjacent to zinc finger domain protein 2B (Homo sapiens), Q9UIF8; AlphaScreen BAZ2B-H3K14Ac peptide displacement; Potency, µM (titrated, usually from 114 µM), most hits filed as inhibitors; actives 4.4% (n = 360,000); AID 504333, 2011; note: nearly all actives have a fitted effect of over 60% in size
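In this displacement format the biotinylated H3(5-23) peptide acetylated at Lys14 serves as ligand at 50 nM, with BAZ2B at 50 nM in PBS pH 7.4 containing 0.01% Tween-20. Donor and acceptor beads are 10 ug/mL final.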
A number is an active result; n = inactive; u = inconclusive; x = no result given; [ ] = remark or other dose. An excerpt weighted towards active compounds, which were near 10% of everything screened. Unless noted, calls come from the whole dose curve; as a rule, active = well fitted inhibition curve with a large enough effect; inconclusive = small, poorly fitted or top-dose-only effect; inactive = no such curve, though single readings can be large or run the other way.

SMILES	Six1-Eya2 blk	HP1b binding inh	JMJD2A Tudor inh	CtBP-E1A blk	G9a block	BAZ2B block
O=C(CN1CCN(S(=O)(=O)c2ccccc2)CC1)Nc1ccc2c(c1)CCC2	n	n	n	n	n	n
Cc1ccn2c(=S)[nH]nc2c1	n	x	x	n	x	x
Cc1cc(Cl)ccc1Oc1ncnc2oc(-c3ccccc3)cc12	n	n	u	n	n[0.501 µM]	79µM
Cc1ccc(C)c(/C=N/n2cc(-c3ccccc3)[nH]c2=S)c1	n	n	u	n	4µM	n
COc1cc(C(=O)NNC(=O)CCOc2cccc(Br)c2)cc(OC)c1OC	n	n	n	n	n[2.33 µM]	n
CC(=O)Nc1ccc2nc3c(=O)n(C)c(=O)n(C)c3nc2c1	u	n	79µM	n	40µM	u
Nc1ccc2c(O)cc(S(=O)(=O)O)cc2c1	u	u	45µM	u	x	x
CCOc1ccc2oc(=O)cc(CN3CCN(c4ccccc4OC)CC3)c2c1	x	n	n	x	n	n
CC[N+]1(CC(O)COC2CC(C)CC(C)(C)C2)CCOCC1 (stereo unspecified)	n	n	20µM	n	n[12.7 µM]	n
COc1ccccc1N1C(=O)CC(Sc2ncccc2C(=O)O)C1=O (stereo unspecified)	n	n	n	n	u	n
CC(C)NC(=O)c1onc(CSc2nc3ccccc3[nH]2)c1C(=O)NC(C)C	n	n	n	n	50µM	n
O=S(=O)(Nc1cccc2cccnc12)c1ccc(Br)cc1	x	x	n	x	x	x
C/C(=N/N=C(/N)SCc1ccccc1)C(C)(C)C	n	n	n	n	10µM	n
CSc1ccccc1C(=O)Nc1cccc(C)c1	n	n	n	n	44.7µM	n
CCCCNc1ccc(S(N)(=O)=O)cc1[N+](=O)[O-]	x	x	x	x	n	n
Cc1cc(-c2n[nH]c(=S)n2Cc2ccccc2)cs1	n	n	18µM	n	1.3µM	n
O=S(=O)(Nc1nccs1)c1ccc(F)cc1	n	n	n	n	x	n
NC(=O)NC(c1ccccc1)c1ccccc1	n	n	n	n	n	n
O=C(Nc1ccccc1)Nc1nc(Nc2cc(F)cc(F)c2)nc(NC2CCCC2)n1	x	x	n	x	x	x
COc1ccc(NC(=O)C2=CC(c3ccc(C)cc3)=NS(=O)(=O)N2C)cc1	n	n	u	n	x	u
O=C(CSc1nc(-c2ccccc2)nc2ccc(F)cc12)Nc1ccc(C(=O)O)cc1	n	n	35.5µM	n	44.7µM	50.1µM
Cn1nc(C(F)(F)F)c(-c2ccc(Br)cc2)c1NC(=O)c1nccnc1C(=O)O	n	n	n	n	u	n
CC1=CC2=NC(=O)/C(=C\c3cccn3CCOc3cc(C)cc(C)c3)C(=N)N2O1	n	n	u	n	40µM	u
CCOC(=O)c1c(-c2ccco2)csc1NC(=O)COC(=O)c1cnccn1	n	u	u	n	8.9µM	n
Cc1ccc(C(=O)NCCCNC(=O)COc2ccc(C)c(C)c2)cn1	n	n	n	n	n	n
COc1ccc(OCC(=O)Nc2cccc(-c3nc4ccccc4s3)c2C)cc1	x	n	n	x	n	n
COc1ccccc1Nc1cc(C)nc(Nc2ccccc2OC)n1	n	n	n	n	2.2µM	u
Cn1c(CNC(=O)OC(C)(C)C)n[nH]c1=S	n	n	u	n	n	n
O=C(NNc1nc2cc3c(cc2s1)OCO3)c1cccc(F)c1	n	n	n	n	8.9µM	n
